Data as given in ChEMBL document CHEMBL3433997, “St. Jude Leishmania screening dataset” (2016).
“And” between values parts separate entries of the source, which are not always exact repeats. Equal entries are not always repeated.

Tests used:
Type in all cases: functional
[1] = biological target: Solute carrier family 2, facilitated glucose transporter member 1 (Homo sapiens) (UniProt P11166); experiment: ST_JUDE_LEISH: Cytotoxicity at 2uM final concentration against transgenic Leishmania Mexicana promastigotes LmGLUT1 that are glucose transport deficient and complemented with the human glucose transporter GLUT1. Activity is measured by DNA content using SYBR green in vitro
[2] = biological target: Hexose transporter 1 (Plasmodium falciparum) (UniProt O97467); experiment: ST_JUDE_LEISH: Cytotoxicity at 2uM final concentration against transgenic Leishmania Mexicana promastigotes LmPfHT that are glucose transport deficient and complemented with the Plasmodium falciparum hexose transporter. Activity is measured by DNA content using SYBR green in vitro
[3] = biological target: Glucose transporter (Leishmania mexicana) (UniProt O61059); experiment: ST_JUDE_LEISH: Cytotoxicity at 2uM final concentration against transgenic Leishmania Mexicana promastigotes LmGT2 that are glucose transport deficient and complemented with the L. Mexicana glucose transporter 2. Activity is measured by DNA content using SYBR green in vitro

Sequence of Solute carrier family 2, facilitated glucose transporter member 1 (Homo sapiens) (P11166 whole entry): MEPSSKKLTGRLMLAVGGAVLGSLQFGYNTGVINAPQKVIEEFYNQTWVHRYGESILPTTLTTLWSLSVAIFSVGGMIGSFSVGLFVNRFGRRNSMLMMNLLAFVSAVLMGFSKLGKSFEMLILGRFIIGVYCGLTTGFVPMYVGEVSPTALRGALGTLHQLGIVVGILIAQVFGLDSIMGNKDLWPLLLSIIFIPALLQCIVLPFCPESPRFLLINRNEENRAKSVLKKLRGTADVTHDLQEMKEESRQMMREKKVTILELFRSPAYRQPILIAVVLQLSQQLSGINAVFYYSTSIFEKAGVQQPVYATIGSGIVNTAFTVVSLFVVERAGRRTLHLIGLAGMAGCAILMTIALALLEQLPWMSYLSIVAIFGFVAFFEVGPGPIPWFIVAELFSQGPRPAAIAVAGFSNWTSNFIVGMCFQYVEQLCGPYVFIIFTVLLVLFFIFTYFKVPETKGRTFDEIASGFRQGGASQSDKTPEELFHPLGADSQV

Row | SMILES | inhibition [1] | inhibition [2] | inhibition [3]
1 | Cc1cccnc1Nc1nc(-c2ccccn2)cs1 | 93.5% | 73.2% | 90.1%
2 | CC(C)CNCc1cccc(-c2ccc(CN(CCCN3CCN(C)CC3)C(=O)/C=C/c3ccccc3)cc2)c1 | 2.92% | 3.29% | 3.9%
3 | O=C(Nc1ccc(N2CCCCC2)c(Cl)c1)c1nc[nH]n1 | 2.18% | -0.39% | 1.65%
4 | CS(=O)(=O)c1ccc(CCNCc2ccc(-c3ccc(CN(C(=O)C4CCCC4)C4CCN(Cc5ccccc5)CC4)cc3)nc2)cc1 | 0.69% | 0.71% | -2.64%
5 | FC(F)(F)c1ccc2[nH]c(-c3cccc(-c4ccc(CNCCc5ccncc5)cc4)c3)nc2c1 | 1.9% | 0.52% | -0.21%
6 | COc1cc2c(cc1S(=O)(=O)c1ccc(COc3ccc(C(F)(F)F)cc3)cc1)CNCC2 | -1.59% | -0.71% | -1.92%
7 | N#CC1(CCCNCCc2ccc(O)cc2)CCCc2c(O)cccc21 (centres undefined) | 14.1% | 12% | 11.7%
8 | S=C(Nc1cccc(Cl)c1)NC1CCN(c2ccnc3cc(Cl)ccc23)C1 (centres undefined) | 13.2% | 9.65% | 9.07%
9 | O=C(CSc1nn(-c2ccccc2)c(=S)s1)c1c[nH]c2ccccc12 | 2.16% | 2.64% | 2.3%
10 | N#Cc1ccc2c(c1)CN(CC[C@H]1CC[C@H](NC(=O)/C=C/c3c[nH]c4ccccc34)CC1)CC2 | 7.48% and 1.99% | 6.9% and 1.06% | 5.69% and -2.35%
11 | COc1cc(CNCCCCCCNCc2cc(OC)c3ccccc3c2OC)c(OC)c2ccccc12 | 8.25% | 11.8% | 13.6%
12 | CCc1ccc(CN2CCC(CNC(=O)c3cc(-c4cccc(Cl)c4)cs3)C2)cc1 (centres undefined) | -0.66% | -0.84% | -4.94%
13 | CS(=O)(=O)n1c(CN2CCN(c3ncc(C(F)(F)F)cc3Cl)CC2)nc2ccccc21 | 8.28% | 7.91% | 5%
14 | O=C(c1c(-c2[nH]c3ccccc3c2C(=O)C(F)(F)F)[nH]c2ccccc12)C(F)(F)F | 1.75% | 0.78% | -1.45%
15 | COc1ccc2nccc([C@@H](O)CN3CCC(NC(=O)C(c4cc5ccccc5s4)N4CCN(c5ccccc5OC)CC4)CC3)c2c1 (some centres undefined) | 1.84% | 1.89% | 0.56%
16 | Cn1cncc1CCCN(Cc1ccc(-c2ccc(C(F)(F)F)cc2)cc1)C(=O)Cn1c(CCc2cccc(F)c2F)cc(=O)c2cccnc21 | 2.28% | 2.54% | 1.5%
17 | CN(Cc1cccc(O)c1)C1CCCN(c2cc(NC(=O)c3ccc(F)cc3)ccn2)C1 (centres undefined) | 3.85% | 6.05% | 5.91%

Row | SMILES | inhibition [1] | inhibition [2] | inhibition [3]
18 | Cc1cc(N(C)CCCN(C)C)nc(Nc2ccc(Br)cc2)n1 | 0.19% | 2.58% | 2.6%
19 | COc1ccc(Cn2c(Nc3cccc(C(F)(F)F)c3)nc3cc(C(=O)NCCCN(C)C)ccc32)cc1Cl | 0.66% | 0.55% | -1.19%
20 | CCCCCCN1CCN(Cc2cccc(NC(=O)c3ccc(Cl)c(Cl)c3)c2)CC1 | 5.8% | 6.59% | 4.85%
21 | CCC(C)CN1CCN(c2ccc(NC(=O)c3cccs3)cc2)C(C)C1 (centres undefined) | 8.34% | 9.28% | 5.37%
22 | CC1CCCC(NCc2c(O)ccc3ccccc23)C1 (centres undefined) | 3.58% | 3.22% | 3.69%
23 | CC(CCON1C(N)=NC(N)=NC1(C)C)c1ccc(Cl)c(Cl)c1 (centres undefined) | 26.6% | 41.4% | 27.7%
24 | OC1CCCN(Cc2cccc(-c3ccc(-c4nc5ccccc5[nH]4)cc3)c2)C1 (centres undefined) | 3.91% | 5.45% | -2.43%
25 | COC(=O)Nc1ccc(-c2ccc(C(=O)NC3CCN(C[C@H](O)c4ccnc5ccc(OC)cc45)CC3)cc2)c(C)c1 | 0.51% | 0.01% | -1.03%
26 | CC(C)CNCc1ccc(-c2cccc(CNC3CCN(Cc4ccccc4)CC3)c2)cc1 | 3.21% | 3.32% | 5.23%
27 | COCn1ncc2cc(-c3cccc(NC(=O)c4csc(NC(C)=O)n4)c3)ccc21 | 3.31% | 1.44% | 2.05%
28 | Cc1ccc(CN2CCCN(Cc3cccc(NC(=O)c4ccc(Cl)c(Cl)c4)c3)CC2)cc1 | -1.13% | -2.91% | -0.82%
29 | CC(C)(C)c1ccc(CNC(=O)COc2ccc(-c3nnc(-c4cccc([N+](=O)[O-])c4)o3)cc2[N+](=O)[O-])cc1 | -0.15% | -0.74% | -0.93%
30 | CN(CCN)Cc1ccc(-c2ccc(-c3nc4cc(F)ccc4[nH]3)s2)cc1 | -0.54% | 0.42% | -1.71%
31 | Cc1cc(=NN=Cc2ccccc2F)c2cc(C(F)(F)F)ccc2[nH]1 | 1.67% | 3.04% | 0.5%
32 | CCCCCCCC1CCN(C[C@H](O)c2ccnc3ccc(OC)cc23)CC1 | 2.75% | 0.96% | 2.08%
33 | COc1cc2nc(C)nc(Nc3ccc(Cc4ccccc4)cc3)c2cc1OC | 4.72% | 5.93% | 3.99%
